Calls of active or inactive are those of the source. The calls were made as follows: active = hit-call score of the fitted dose curve at least 0.9, where 1 is the maximum; inactive = score below 0.9.
Read-out: Thrombomodulin, THBD (gene 7056)
Test: BSK_3C_Thrombomodulin: BioMAP Diversity Plus: 3C Assay for Thrombomodulin Biomarker Activity (AID 2283029)
Conditions: primary human endothelial cells (HUVEC); actives raise or lower the signal
Protocol: BSK_3C is a cell-based, multiplexed-readout assay that uses umbilical vein endothelium, a human vascular primary cell, with measurements taken at 24 hours after chemical dosing in a 96-well plate.BSK_3C_Thrombomodulin is an assay component measured in the BSK_3C assay. It measures Thrombomodulin antibody related to regulation of gene expression using ELISA technology.Data from the assay component BSK_3C_Thrombomodulin was analyzed into 1 assay endpoint. This assay endpoint, BSK_3C_Thrombomodulin, was analyzed with bidirectional fitting relative to DMSO as the negative control and baseline of activity. Using a type of binding reporter, gain or loss-of-signal activity can be used to understand changes in the signaling as they relate to the gene THBD. Furthermore, this assay endpoint can be referred to as a primary readout, because this assay has produced multiple assay endpoints where this one serves a signaling function. To generalize the intended target to other relatable targets, this assay endpoint is annotated to the gpcr intended target family, where the subfamily is rhodopsin-like receptor.
The levels of cell surface (or secreted, indicated by the prefix "s") biomarker endpoints were measured by ELISA. Overt cytotoxicity to cells in confluent adherent cultures (all systems other than the BT system) was assessed by measuring total protein levels using sulforhodamine B (SRB) staining in parallel cultures at the time of biomarker measurements, indicated as SRB endpoints. For proliferation assays for adherent cell types, individual cell types are cultured at sub-confluence and relative cell numbers quantified by SRB staining at time points optimized for each system (48 h: 3C and CASM3C systems; 72 h: BT and HDF3CGF systems; 96 h: SAg system). SRB was performed by staining cells with 0.1% SRB after fixation with 10% TCA and reading wells at 560 nm.Viability and proliferation of PBMC (T cells) was quantified by Alamar Blue reduction for the SAg and BT systems. For PBMC viability (referred to as PBMC Cytotoxicity within the assay endpoint names), cells were plated (75,000/well in a 96-well plate) and then chemical samples added for 1 h before addition of activators, SEB and TSST-1 (20 ng/mL final concentration each). Cells were incubated for 90 h. Then, Alamar Blue (20 uL/well) (Invitrogen, Cat DAL1100) was added for 6 h, and the plates were read with a fluorescence microplate reader at 546/580 nm (excitation/emission). For PBMC proliferation, cells were plated and activated as above but incubated for only 16 h prior to addition of Alamar Blue. Plates were read after 6 h.

outcome, inactive:
CC[C@H](NC(=O)c1cc(F)ccc1NS(=O)(=O)c1cccc2cccnc12)c1ccccc1
CCCC(=O)OCCC(C)C
CCCCCc1ccc(N)cc1
COc1ccc2cc(S(=O)(=O)N[C@H](CC(=O)N[C@H](Cc3ccc(CN4[C@H](C)CCC[C@@H]4C)cc3)C(=O)N(C)C(C)C)c3ccc4c(c3)OCO4)ccc2c1
Cc1cccc2ccccc12
Cc1ccc2oc(CN(Cc3ccccc3)C(=O)Nc3c(F)cc(F)cc3F)c(-c3ccc(Cl)cc3)c2c1
CC1(C)NC(=O)N(c2ccc([N+](=O)[O-])c(C(F)(F)F)c2)C1=O
CC(O)CC(C)(C)O (stereo not given)
Cc1cn([C@H]2C[C@H](N=[N+]=[N-])[C@@H](CO)O2)c(=O)[nH]c1=O
O=c1c(-c2ccc(O)cc2)coc2cc(O)cc(O)c12
COCC(C)OCC(C)OCC(C)O (stereo not given)
CCCCOC(=O)CC(CC(=O)OCCCC)(OC(C)=O)C(=O)OCCCC
CCCOC(=O)c1cc(O)c(O)c(O)c1
C[C@]12CC[C@@H]3c4ccc(O)cc4CC[C@H]3[C@@H]1CC[C@H]2O
Cc1ncc(CO)c(CO)c1O
CCCCCCCCCCCO
CCN(Cc1cccc(S(=O)(=O)O)c1)c1ccc(C(=C2C=CC(=[N+](CC)Cc3cccc(S(=O)(=O)O)c3)C=C2)c2ccccc2S(=O)(=O)[O-])cc1
CCCCOC(=O)c1ccc(O)cc1
O=C(OCCCCCCOC(=O)c1ccccc1)c1ccccc1
O=c1ccc2ccccc2o1
CN1C(=O)N(c2ccccc2Br)Cc2cnc(Nc3ccc4c(c3)OCC(CO)O4)nc21 (stereo not given)
CC(=O)N1CCN(c2ccc(OC[C@H]3CO[C@](Cn4ccnc4)(c4ccc(Cl)cc4Cl)O3)cc2)CC1
O=C(O)c1ccccc1-n1cc(C(=O)O)c(=O)c2cc(Nc3c(F)cc(F)cc3Cl)c(Cl)cc21
O=C=NCCCCCCN=C=O
O=CCCCC=O
CCO[Si](CCCNC(N)=O)(OCC)OCC
CO[C@H]1/C=C/O[C@@]2(C)Oc3c(C)c(O)c4c(O)c(c(/C=N/N5CCN(C)CC5)c(O)c4c3C2=O)NC(=O)/C(C)=C\C=C\[C@H](C)[C@H](O)[C@@H](C)[C@@H](O)[C@@H](C)[C@H](OC(C)=O)[C@@H]1C
O=C1CCC(C2CCCCC2)CC1
OCCO
O=C(O)Cn1c(=O)n(Cc2ccc(Br)cc2F)c(=O)c2ccc(Cl)cc21
Oc1ccccc1
CCCCCCCCCC(=O)O
CC(C)(O)c1ccc(CNC(=O)c2cccnc2Oc2ccc3nonc3c2)cc1
O=C1O[C@H]([C@@H](O)CO)C(O)=C1O
Cc1ccc(C(C)C)cc1
CC(C)(C)c1csc(-c2cc3cc(OCc4ccccc4CC(=O)O)ccc3o2)n1

AC50, active:
Cc1cc2c(cc1C(F)(F)F)N(C(=O)Nc1ccc(Oc3cccnc3C)nc1)CC2 5.4 µM
CCCCCCCC[Si](OCC)(OCC)OCC 21 µM
Clc1ccccc1C(c1ccccc1)(c1ccccc1)n1ccnc1 8.39 µM
Cc1oc2c(NC(=O)c3c(Cl)cccc3Cl)cccc2c1C(C)(C)O 11.8 µM

Source: PubChem BioAssay (EPA / NIEHS)
